This passage reports Potency results from PubChem BioAssay (NCATS).

Inconclusive results are not listed. The source made the active and inactive calls. Calls follow the shape of the dose curve; as a rule, active = well fitted curve in the direction sought with a large enough effect; inconclusive = small, poorly fitted or top-dose-only effect, or another doubt; inactive = no such curve, though single readings can be large; an effect the other way counts as inactive or inconclusive.

Assay [1] is described as follows: qHTS of pediatric cancer cell lines to identify multiple opportunities for drug repurposing: Primary screen for A673 cells (AID 1347092). Also: nearly all actives have a fitted effect of over 45% in size. An outline of the steps:
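Cell viability of A673 measured by CellTiter-Glo ATP luminescence after 48 hours compound exposure. Dilution series spanned 0.78 nM to 46 µM (MIPE, 11-point) or 0.59 nM to 46 µM (NPC, 8-point); bortezomib 2.3 uM positive control.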
In general terms: In qHTS, concentration-response curves come from the screen itself.

Assay [2] is described as follows: qHTS of pediatric cancer cell lines to identify multiple opportunities for drug repurposing: Primary screen for SK-N-MC cells (AID 1347093). An outline of the steps: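 Metabolically active cells were quantified by ATP-dependent luminescence (CellTiter-Glo, 15 min at room temperature) following 48 h treatment. Cells had been plated at 500-1,000 per well and settled for 5 h beforehand.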

Assay [3] is described as follows: qHTS of pediatric cancer cell lines to identify multiple opportunities for drug repurposing: Primary screen for BT-37 cells (AID 1347094). An outline of the steps: (§1)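 Readout: CellTiter-Glo luminescence, 48 h treatment. Controls DMSO (neutral) and bortezomib 2.3 µM final (positive). Potency and efficacy taken from primary-screen concentration-response curves.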
Assay [4] can be described thus: qHTS of pediatric cancer cell lines to identify multiple opportunities for drug repurposing: Primary screen for NB-EBc1 cells (AID 1347095). An outline of the steps:
as §1

Assay [5] in a line: qHTS of pediatric cancer cell lines to identify multiple opportunities for drug repurposing: Primary screen for U-2 OS cells (AID 1347096). Also: nearly all actives have a fitted effect of over 50% in size. In outline: (§2)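 Cells (500-1,000/well) rested 5 h, then received compounds for 48 h; metabolically active cells were measured by CellTiter-Glo luminescence. Final concentrations spanned up to 46 µM (MIPE, 11-point) or 0.59 nM-46 µM (NPC, 8-point) in primary screens, 11-point in follow-ups.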

A short description of assay [6]: qHTS of pediatric cancer cell lines to identify multiple opportunities for drug repurposing: Primary screen for NB1643 cells (AID 1347099). Also: nearly all actives have a fitted effect of over 50% in size. In outline: as §1
A short description of assay [7]: qHTS of pediatric cancer cell lines to identify multiple opportunities for drug repurposing: Primary screen for LAN-5 cells (AID 1347100). In outline: as §2
Assay [8] in a line: qHTS of pediatric cancer cell lines to identify multiple opportunities for drug repurposing: Primary screen for BT-12 cells (AID 1347101). Also: nearly all actives have a fitted effect of over 25% in size. An outline of the steps:
as §2

The nature of assay [9]: qHTS of pediatric cancer cell lines to identify multiple opportunities for drug repurposing: Primary screen for Rh18 cells (AID 1347102). Also: nearly all actives have a fitted effect of over 65% in size. In outline: as §2
Assay [10] in a line: qHTS of pediatric cancer cell lines to identify multiple opportunities for drug repurposing: Primary screen for OHS-50 cells (AID 1347103). Also: nearly all actives have a fitted effect of over 40% in size. An outline of the steps:
as §2

The nature of assay [11]: qHTS of pediatric cancer cell lines to identify multiple opportunities for drug repurposing: Primary screen for RD cells (AID 1347104). Also: nearly all actives have a fitted effect of over 55% in size. In outline:
as §1

Assay [12] in a line: qHTS of pediatric cancer cell lines to identify multiple opportunities for drug repurposing: Primary screen for control Hh wild type fibroblast cells (AID 1347106). Also: nearly all actives have a fitted effect of over 55% in size. In outline:
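Viability after 48 h compound treatment at 37C, 500-1,000 cells/well, read as ATP luminescence with CellTiter-Glo. Primary screens used 11-point (MIPE, 0.78 nM-46 µM) or 8-point (NPC, 0.59 nM-46 µM) final concentrations; follow-up screens used 11-point dilutions.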

Assay [13] in a line: qHTS of pediatric cancer cell lines to identify multiple opportunities for drug repurposing: Primary screen for Rh30 cells (AID 1347107). Also: nearly all actives have a fitted effect of over 75% in size. An outline of the steps: as §2
Assay [14] is described as follows: qHTS of pediatric cancer cell lines to identify multiple opportunities for drug repurposing: Primary screen for Saos-2 cells (AID 1347097). Also: nearly all actives have a fitted effect of over 40% in size. In outline: as §1
A short description of assay [15]: qHTS of pediatric cancer cell lines to identify multiple opportunities for drug repurposing: Primary screen for Rh41 cells (AID 1347108). Also: nearly all actives have a fitted effect of over 70% in size. An outline of the steps:
as §1

Assay [16] can be described thus: qHTS of pediatric cancer cell lines to identify multiple opportunities for drug repurposing: Confirmatory screen for A673 cells (AID 1347110).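 Also: cells exposed to compound for 48 h before the viability read; nearly all actives have a fitted effect of over 65% in size.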 An outline of the steps:
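Viability was read as ATP luminescence (CellTiter-Glo) after 48 h of compound exposure at 37 C in A673 cells seeded at 500-1,000/well. Titrations reached 46 uM final, with 11 points in the confirmatory screen. Concentration-response curves were fitted directly.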

A short description of assay [17]: qHTS of pediatric cancer cell lines to identify multiple opportunities for drug repurposing: Confirmatory screen for SK-N-MC cells (AID 1347111).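 Also: cells exposed to compound for 48 h before the readout; nearly all actives have a fitted effect of over 70% in size.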 In outline: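 Seed 500-1,000 cells/well; rest 5 h at 37 degrees C. Pin-transfer compounds, 11-point titration. Incubate 48 h. Add CellTiter-Glo, 15 min RT, read luminescence.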
Assay [18] in a line: qHTS of pediatric cancer cell lines to identify multiple opportunities for drug repurposing: Primary screen for SK-N-SH cells (AID 1347098). Also: nearly all actives have a fitted effect of over 65% in size. In outline:
as §2

Assay [19] can be described thus: qHTS of pediatric cancer cell lines to identify multiple opportunities for drug repurposing: Primary screen for MG 63 (6-TG R) cells (AID 1347105). Also: nearly all actives have a fitted effect of over 50% in size. In outline:
as §1

Assay [20] can be described thus: qHTS of pediatric cancer cell lines to identify multiple opportunities for drug repurposing: Confirmatory screen for NB1643 cells (AID 1347109). Also: nearly all actives have a fitted effect of over 45% in size. An outline of the steps: as §2
Potency is read from the fitted curve at half-maximal effect.

As for `COC(=O)[C@H](CCCN=C(N)N)NS(=O)(=O)c1ccc(C)cc1`, the Potency result in [1], in [2], in [3], in assay [4], in assay [5] and in assay [6] was “inactive” in each case. For the same compound, the Potency result in assay [7], in [8], in assay [9], in assay [10], in [11] and in assay [12] was “inactive” in each case. For the same compound, the Potency result in assay [13] was “inactive”.
For `Oc1ccc(-c2ccc(-c3cc(Nc4cccc(CNC5CC5)c4)n[nH]3)cc2)c(O)c1`, the Potency in [1] is 0.935 µM (active); in [2], 0.372 µM (active); in assay [3], 5.44 µM (active); in assay [4] it was 2.96 µM (active); in assay [5], 5.9 µM (active); in assay [14], 5.9 µM (active). Besides, the Potency in assay [10] is 1.09 µM (active); in assay [11] it was 10.5 µM (active); in assay [15] it was 14.8 µM (active); in assay [16] it was 2.33 µM (active); in assay [17] it was 0.827 µM (active). Moreover, the Potency result in assay [6] and in [12] was “inactive” in each case.
Take `NC(=O)Nc1sc(-c2ccc(F)cc2)cc1C(N)=O`: the Potency is 0.59 µM (active) in [1]; 0.059 µM (active) in assay [2]; 0.685 µM (active) in [3]; 0.469 µM (active) in [4]; 4.69 µM (active) in assay [5]; 2.35 µM (active) in assay [14]. The Potency in [18] was 5.41 µM (active); in [6] it was 4.69 µM (active); in assay [7], 1.18 µM (active); in assay [9] it was 5.26 µM (active); in assay [10], 0.432 µM (active); in assay [11], 1.66 µM (active). The Potency in assay [19] is 0.59 µM (active); in [13], 6.62 µM (active); in assay [15], 1.05 µM (active); in assay [16], 6.57 µM (active); in assay [17], 8.27 µM (active). Further, the Potency entry in assay [12] was “inactive”.
Regarding `CC(=O)OCC(=O)[C@@]12N=C(C)O[C@H]1C[C@H]1[C@@H]3CCC4=CC(=O)C=C[C@]4(C)[C@@H]3[C@@H](O)C[C@@]12C`, the Potency result in assay [1], in [2], in assay [3], in [4], in [14] and in [18] was “inactive” in each case. The Potency entry in assay [6], in [7], in assay [8], in [9], in [10] and in assay [11] was “inactive” in each case. The Potency entry in assay [19], in assay [12] and in [13] was “inactive” in each case.
On to `CC(=O)SCC(Cc1ccccc1)C(=O)NCC(=O)OCc1ccccc1` (stereo not drawn), for which the Potency was 0.59 µM (active) in assay [1]; 0.187 µM (active) in [2]; 0.344 µM (active) in assay [3]; 1.66 µM (active) in assay [4]; 3.72 µM (active) in assay [5]; 4.69 µM (active) in [14]. Further, the Potency in assay [18] is 0.271 µM (active); in assay [7], 0.296 µM (active); in assay [8], 3.43 µM (active); in assay [10], 19.3 µM (active); in assay [11], 2.09 µM (active); in assay [15] it was 5.9 µM (active). Moreover, the Potency result in assay [20] and in assay [16] was “inactive” each time.
For the compound `CC(=O)OCC(=O)[C@@]1(O)CC[C@H]2[C@@H]3CCC4=CC(=O)CC[C@]4(C)[C@@H]3C(=O)C[C@@]21C`, the Potency entry in [1], in assay [2], in assay [3], in assay [4], in assay [5] and in [14] was “inactive” in each case. The Potency result in assay [18], in [6], in assay [7], in [9], in [10] and in assay [11] was “inactive” throughout. The Potency result in assay [19], in [12], in [13] and in [15] was “inactive” in each case.
Take `CCN(CC)CCNC(=O)c1c(C)[nH]c(C=C2C(=O)Nc3ccc(F)cc32)c1C`: the Potency in assay [1] is 5.4 µM (active); in [2], 1.08 µM (active); in [3] it was 17.7 µM (active); in assay [4], 7.62 µM (active); in assay [5], 21.5 µM (active); in assay [14], 4.29 µM (active). Besides, the Potency in [18] was 22.1 µM (active); in assay [6] it was 38.2 µM (active); in assay [7], 4.29 µM (active); in assay [9], 17.1 µM (active); in assay [10], 1.4 µM (active); in assay [11], 9.59 µM (active). Further, the Potency in assay [19] is 13.6 µM (active); in assay [12] it was 17.1 µM (active); in assay [13], 27 µM (active); in assay [15], 13.6 µM (active); in assay [20], 10.7 µM (active); in assay [16] it was 10.7 µM (active).
`C=C1CCC2[C@](C)(CO)C(O)CC[C@]2(C)C1CC=C1C(=O)OCC1O` (stereo partly drawn): the Potency result in assay [1], in assay [2], in [3], in assay [4], in assay [5] and in assay [18] was “inactive” throughout. In addition, the Potency result in [6], in assay [7], in assay [8], in assay [9], in assay [10] and in [11] was “inactive” in each case. For the same compound, the Potency result in [19], in assay [12], in [13] and in assay [15] was “inactive” each time.
In the case of `COc1cc(C=CC(=O)CC(=O)C=Cc2ccc(O)c(OC)c2)ccc1O`, the Potency in assay [1] is 6.79 µM (active); in assay [2], 5.4 µM (active); in assay [3], 31.4 µM (active); in assay [4], 38.2 µM (active); in assay [14], 30.3 µM (active); in assay [6], 12.1 µM (active). For the same compound, the Potency is 9.59 µM (active) in assay [7]; 44.4 µM (active) in assay [8]; 38.2 µM (active) in [9]; 39.5 µM (active) in assay [10]; 30.3 µM (active) in assay [15]; 30.2 µM (active) in assay [20]. Moreover, the values for the Potency in assay [16] and in [17] were 10.7 µM (active) and 15.1 µM (active), respectively.
Take `CCCCCCCCc1ccc(CCC(N)(CO)CO)cc1`: the Potency is 4.69 µM (active) in assay [1]; 1.87 µM (active) in assay [2]; 21.7 µM (active) in [3]; 16.6 µM (active) in [4]; 18.7 µM (active) in assay [14]; 34.1 µM (active) in [18]. For the same compound, the Potency in assay [6] is 18.7 µM (active); in assay [7], 26.4 µM (active); in assay [8], 21.7 µM (active); in [9], 16.6 µM (active); in [11], 8.33 µM (active); in assay [19], 18.7 µM (active). In addition, the Potency in assay [13] and in [15] was 18.7 µM (active) in each case. Moreover, in assay [12], the Potency entry was “inactive”.
As for `N#Cc1c(NC(=O)c2cccc3ccccc23)sc2c1CCCC2`, the Potency was 0.235 µM (active) in assay [1]; 0.235 µM (active) in assay [2]; 1.09 µM (active) in [3]; 0.332 µM (active) in assay [4]; 0.132 µM (active) in [14]; 4.69 µM (active) in [6]. Also, the Potency in assay [7] is 0.148 µM (active); in assay [8], 1.09 µM (active); in assay [16], 0.414 µM (active); in assay [17], 0.369 µM (active). In addition, in assay [13], the Potency result is “inactive”.
